{"source": "PubChem BioAssay AID1850", "about": "(Southern Research Specialized Biocontainment Screening …, 2009)", "note": "Hit rate of the full screen: of about 310,000 compounds, about 1,000 (0.32%) were called active. How the calls were made is not given here. Not all results are given here. Potency and affinity values are given separately.", "data": [{"assay": "Inhibition of PhoP regulon, Salmonella typhi GFP reporter cells, confirmation, 4 h (AID 1850);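 further: 0% = induced wells with vehicle and 100% = uninduced wells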", "settings": "Salmonella Typhi PhoP-promoter GFP reporter, fluorescence, at 50 µM, active compounds read high", "values": [{"smiles": "COc1ccccc1S(=O)(=O)CC(O)COc1ccccc1Cl", "note": "(stereo not given)", "inhibition": "-5.18% (inactive)"}, {"smiles": "CN(CCc1ccccn1)C(=O)Nc1ccc(F)cc1", "inhibition": "-7.13% (inactive)"}, {"smiles": "COc1ccc(-c2ccc(CCC(=O)O)n2NC(=O)c2cccs2)cc1", "inhibition": "-5.76% (inactive)"}, {"smiles": "CN(CC(=O)Nc1ccccc1Cl)C(=O)COC(=O)c1cc([N+](=O)[O-])ccc1N1CCOCC1", "inhibition": "-1.8% (inactive)"}, {"smiles": "Fc1ccc(CNCCc2ccccc2)cc1", "inhibition": "14.4% (inactive)"}, {"smiles": "Fc1ccc(CNCc2ccccc2Cl)cc1", "inhibition": "10.6% (inactive)"}, {"smiles": "c1csc(CNCc2ccncc2)c1", "inhibition": "1.76% (inactive)"}, {"smiles": "Brc1ccc(CNCc2cccs2)cc1", "inhibition": "-4.52% (inactive)"}, {"smiles": "O=C(COc1ccc(Br)cc1)N1CCN(Cc2c[nH]c3ccccc23)CC1", "inhibition": "1.07% (inactive)"}, {"smiles": "O=C(NCc1ccco1)/C(=C\\c1ccco1)NC(=O)c1ccco1", "inhibition": "-9.29% (inactive)"}, {"smiles": "CC1=NN(c2ccc([N+](=O)[O-])cc2)C(c2ccccc2)C1", "note": "(stereo not given)", "inhibition": "-7.1% (inactive)"}, {"smiles": "CC1(C)CC(=O)C2=C(C1)NC(=O)CC2c1cc(F)ccc1F", "note": "(stereo not given)", "inhibition": "8.24% (inactive)"}, {"smiles": "CC1(C)C2CCC1(CS(=O)(=O)N1CCN(c3ccc(F)cc3)CC1)C(=O)C2", "note": "(stereo not given)", "inhibition": "-7.85% (inactive)"}, {"smiles": "COc1ccc(S(=O)(=O)NC(C)C(=O)NCc2cccnc2)cc1Cl", "note": "(stereo not given)", "inhibition": "-1.39% (inactive)"}, {"smiles": "Cc1ccc2c(c1)C1CN(C)CCC1N2S(=O)(=O)c1ccccc1", "note": "(stereo not given)", "inhibition": "4.23% (inactive)"}, {"smiles": "Cc1ccc2c(c1)[C@@H]1CN(C)CC[C@@H]1N2S(=O)(=O)c1ccc([N+](=O)[O-])cc1", "inhibition": "0.95% (inactive)"}, {"smiles": "CN(C)c1cc[n+](CC(=O)c2ccc(OC(F)F)cc2)cc1", "inhibition": "19.8% (inactive)"}, {"smiles": "COc1ccc(CNC(=O)c2cc(COc3c(F)cccc3F)on2)cc1OC", "inhibition": "-2.31% (inactive)"}, {"smiles": "O=C(O)CCc1ccc(-c2ccc(Br)cc2)n1-c1cccc(O)c1", "inhibition": "-2.3% (inactive)"}, {"smiles": "CCCCCOC(=O)CSc1nc2c(c(=O)[nH]c(=O)n2C)n1CCc1ccccc1", "inhibition": "2.47% (inactive)"}, {"smiles": "COCc1c(C(=O)OCC(=O)N2c3ccccc3CC2C)oc2ccccc12", "note": "(stereo not given)", "inhibition": "-3.75% (inactive)"}, {"smiles": "CC(C)C(CCNCc1ccccn1)c1ccc(Cl)cc1", "note": "(stereo not given)", "inhibition": "-0.74% (inactive)"}, {"smiles": "CC(C)CCC(CCNCc1ccccn1)c1ccc2c(c1)OCO2", "note": "(stereo not given)", "inhibition": "21.8% (inactive)"}, {"smiles": "CC(=O)n1cc([C@H]2C=C(C(N)=O)O[C@@H](OCc3ccc(CO)cc3)C2)c2ccccc21", "inhibition": "2.45% (inactive)"}, {"smiles": "CCCOC(=O)C[N+](C)(C)CCOC1CC2CCC1(C)C2(C)C", "note": "(stereo not given)", "inhibition": "-4.95% (inactive)"}, {"smiles": "CCCCOC(=O)C[N+](C)(C)CCOC1CC2CCC1(C)C2(C)C", "note": "(stereo not given)", "inhibition": "-1.52% (inactive)"}, {"smiles": "Cc1ccc(Nc2ccc([N+](=O)[O-])ccc2=O)cc1", "inhibition": "-3.8% (inactive)"}, {"smiles": "Cc1cccc(C(=O)NCC(=O)N2CCN(c3ccc(Cl)cc3)CC2)c1", "inhibition": "4.53% (inactive)"}, {"smiles": "Cc1cc(C)nc(NCCO)n1", "inhibition": "1.84% (inactive)"}, {"smiles": "Fc1ccccc1Sc1ccccc1CNC1=NCCN1", "inhibition": "2.16% (inactive)"}, {"smiles": "Fc1ccc(Sc2ccccc2CNC2=NCCN2)cc1", "inhibition": "-8.62% (inactive)"}, {"smiles": "COc1ccc(C)cc1NC(=O)C1CCN(S(=O)(=O)c2ccc3c(c2)NC(=O)CO3)CC1", "inhibition": "-3.38% (inactive)"}, {"smiles": "CCCCn1c(N)c(N(CC(C)C)C(=O)c2cc(-c3ccc(OC)c(OC)c3)nc3ccccc23)c(=O)[nH]c1=O", "inhibition": "11.8% (inactive)"}, {"smiles": "CC(=O)c1cc(C(=O)NC2CCCc3c2cnn3-c2cc(C)cc(C)c2)[nH]n1", "note": "(stereo not given)", "inhibition": "-9.06% (inactive)"}, {"smiles": "O=C(Nc1nc2ccccc2[nH]1)c1cccc(F)c1", "inhibition": "0.03% (inactive)"}, {"smiles": "CC(C)n1cnc2c(Nc3cccc(F)c3)nc(NCCO)nc21", "inhibition": "-14.7% (inactive)"}, {"smiles": "Cc1cccc(OCc2nnc3n2CCCCC3)c1", "inhibition": "-4.01% (inactive)"}, {"smiles": "CCOC(=O)N1CCN(S(=O)(=O)c2ccc(C(=O)Nc3nnc(CSC)o3)cc2)CC1", "inhibition": "-31.1% (inactive)"}, {"smiles": "CC(OC(=O)c1ccccc1Nc1ccc(SC(F)F)cc1)C(N)=O", "note": "(stereo not given)", "inhibition": "-1.22% (inactive)"}, {"smiles": "C#CCOCCOCCOCCNc1nc(N2CCN(C(=O)CCCCCCCCCCNC(=O)[C@@H](CCSC)n3cc(CCO)nn3)CC2)nc(N2CCN(C(=O)CCCCCCCCCCNC(=O)[C@H](CCSC)n3cc(CCO)nn3)CC2)n1", "inhibition": "2.16% (inactive)"}, {"smiles": "C#CCOCCOCCOCCNc1nc(N2CCN(C(=O)CCCCCCCCCCNC(=O)[C@@H](CCSC)n3cc(CCO)nn3)CC2)nc(N2CCN(C(=O)CCCCCCCCCCNC(=O)[C@H](CO)n3cc(CCCCCN)nn3)CC2)n1", "inhibition": "14.1% (inactive)"}, {"smiles": "C#CCOCCOCCOCCNc1nc(N2CCN(C(=O)CCCCCCCCCCNC(=O)[C@@H](CCSC)n3cc(CCO)nn3)CC2)nc(N2CCN(C(=O)CCCCCCCCCCNC(=O)[C@H](CCC(=O)O)n3cc(CCCCCN)nn3)CC2)n1", "inhibition": "1.19% (inactive)"}, {"smiles": "C#CCOCCOCCOCCNc1nc(N2CCN(C(=O)CCCCCCCCCCNC(=O)[C@H]([C@@H](C)CC)n3cc(CCCCN=C(N)N)nn3)CC2)nc(N2CCN(C(=O)CCCCCCCCCCNC(=O)[C@H](CO)n3cc(CCCSC)nn3)CC2)n1", "inhibition": "0.56% (inactive)"}, {"smiles": "CC(=O)Oc1ccc(C(=O)Nc2cc(C)on2)cc1", "inhibition": "3.46% (inactive)"}, {"smiles": "Nc1cccc(C(=O)N/N=C/c2ccsc2)c1", "inhibition": "-10.7% (inactive)"}, {"smiles": "NC(=S)N=Nc1c(O)[nH]c2ccccc12", "inhibition": "-2.48% (inactive)"}, {"smiles": "Oc1[nH]c2ccc(Br)cc2c1N=NC(=S)Nc1ccc(F)cc1", "inhibition": "14.4% (inactive)"}, {"smiles": "O=C(N=Nc1c(O)[nH]c2ccccc12)c1ccc(CN2CCOCC2)cc1", "inhibition": "8.21% (inactive)"}, {"smiles": "N=C(N)N=Nc1c(O)[nH]c2ccc(Br)cc12", "inhibition": "-13.7% (inactive)"}, {"smiles": "COc1ccc(C(=O)C(Cc2cc(C(C)=O)ccc2OC)N2CCCC2)cc1", "note": "(stereo not given)", "inhibition": "-6.51% (inactive)"}, {"smiles": "O=C(Nc1cccc(S(=O)(=O)N2CCOCC2)c1)c1cnccn1", "inhibition": "-6.33% (inactive)"}, {"smiles": "Cn1c(-c2ccc(F)cc2)cnc1NCc1cccc([N+](=O)[O-])c1", "inhibition": "9.25% (inactive)"}, {"smiles": "COc1ccc(N2CCN(c3nc(Cl)nc(Nc4ccc(F)cc4)n3)CC2)cc1", "inhibition": "-8.76% (inactive)"}, {"smiles": "Fc1ccc(Nc2nc(N3CCOCC3)nc(N3CCOCC3)n2)cc1", "inhibition": "4.25% (inactive)"}, {"smiles": "CCCOc1cc2c(C#N)c(N3CCCC3)nc(N)c2c(N)n1", "inhibition": "1.34% (inactive)"}]}]}
